Results from PMC4336329 (PLoS ONE, 2015).
Among all 310,000 compounds or so, about 14,000 (4.5%) showed an effect of 50% or more. The effect is printed as a negative number. Many of the other results were omitted from the sample, so strong results are more common in it than they were.

These molecules were tested against human ether-à-go-go-related gene (hERG) potassium channel (human, UniProt Q12809) (assay: primary screen, population patch clamp on CHO cells stably expressing hERG; higher = less effect of the substance).
human ether-à-go-go-related gene (hERG) potassium channel, sequence (Q12809 whole entry, looked up): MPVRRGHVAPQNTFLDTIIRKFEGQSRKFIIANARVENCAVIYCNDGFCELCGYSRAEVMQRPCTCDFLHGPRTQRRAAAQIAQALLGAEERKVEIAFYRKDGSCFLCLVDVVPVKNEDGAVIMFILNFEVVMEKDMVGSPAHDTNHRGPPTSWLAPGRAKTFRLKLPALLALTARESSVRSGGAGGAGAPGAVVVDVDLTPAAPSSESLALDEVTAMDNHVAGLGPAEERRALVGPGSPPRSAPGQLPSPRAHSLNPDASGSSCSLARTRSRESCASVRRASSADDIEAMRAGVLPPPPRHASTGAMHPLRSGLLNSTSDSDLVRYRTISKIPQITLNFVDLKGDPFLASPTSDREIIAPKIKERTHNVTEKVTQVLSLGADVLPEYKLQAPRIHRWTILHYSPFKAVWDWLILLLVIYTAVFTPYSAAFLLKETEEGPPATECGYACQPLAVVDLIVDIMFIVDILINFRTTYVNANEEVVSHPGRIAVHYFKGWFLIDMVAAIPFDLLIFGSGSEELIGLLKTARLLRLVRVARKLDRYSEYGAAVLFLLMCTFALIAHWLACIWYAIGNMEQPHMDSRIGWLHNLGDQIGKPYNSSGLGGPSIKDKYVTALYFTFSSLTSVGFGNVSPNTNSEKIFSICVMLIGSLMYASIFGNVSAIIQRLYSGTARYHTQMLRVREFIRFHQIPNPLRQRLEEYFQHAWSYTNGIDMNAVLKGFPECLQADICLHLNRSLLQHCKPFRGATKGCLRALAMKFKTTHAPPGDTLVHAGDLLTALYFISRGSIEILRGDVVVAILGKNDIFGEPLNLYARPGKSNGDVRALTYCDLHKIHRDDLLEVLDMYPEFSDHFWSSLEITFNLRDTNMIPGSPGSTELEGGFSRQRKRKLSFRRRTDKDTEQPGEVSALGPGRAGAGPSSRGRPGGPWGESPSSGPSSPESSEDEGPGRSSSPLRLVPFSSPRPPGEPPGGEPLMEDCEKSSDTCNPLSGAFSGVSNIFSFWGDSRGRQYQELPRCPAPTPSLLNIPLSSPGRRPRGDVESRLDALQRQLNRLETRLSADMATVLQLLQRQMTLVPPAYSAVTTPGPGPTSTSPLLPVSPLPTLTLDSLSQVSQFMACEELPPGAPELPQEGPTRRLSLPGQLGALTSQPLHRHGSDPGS
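Note: peak tail current of the secondary pulse compared with the same well before compound.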

Point of comparison: `O=C(O)C(=O)O.c1ccc(-c2ccccc2OCCOCCN2CCOCC2)cc1`, “hERG current change (%, negative = inhibition) at 10uM” value 6.15%. Against it:
- Cc1cc(C)cc(N(C(=O)CNC(=O)c2ccco2)C(C(=O)NC2CCCCC2)c2ccncc2)c1 (stereo not drawn) — lower, -10%
- CCOC(=O)C1=C(C)NC(=O)C(C(N)=O)C1c1ccccc1 (stereo not drawn) — lower, 5.2%
- O=c1[nH]c2cc3c(cc2cc1C(c1nnnn1C1CCCC1)N1CCSCC1)OCCO3 (stereo not drawn) — higher, 13.6%
- CSc1nc(C)cc(-n2ccc(=O)[nH]c2=O)n1 — lower, -3.54%
- CCOC(=O)/C=c1\s/c(=C\c2c(OC)ccc3ccccc23)c(=O)n1CC(=O)NCC1CCCO1 (stereo not drawn) — lower, 2.13%
- Cc1ccccc1Nc1ncnc2c1cnn2C — lower, 4.92%
- CN(C)CC(C)(C)CNC(=O)c1cc(=O)c2ccccc2o1.Cl — higher, 19.6%
- Cc1cc(/C=C2/SC(=O)N(CC(=O)N3CCCC3)C2=O)c(C)n1C — lower, -5.16%
- Cc1cc(OCCCn2ccnc2)cc(C(C)C)c1 — lower, -14.4%
- CCC(C)NCCCCOc1cc(C)cc(C(C)C)c1 (stereo not drawn) — lower, -54.9%
- Cc1cc(OCCCCNC(C)C)cc(C(C)C)c1.O=C(O)C(=O)O — lower, -29.6%
- COc1ccc(C(=O)Oc2cc(N)n(S(=O)(=O)c3ccccc3)n2)cc1 — lower, -7.73%
- COc1ccccc1NS(=O)(=O)c1ccc(C(=O)NCC(c2ccccc2OC)N(C)C)cc1 (stereo not drawn) — lower, -0.121%
- Cc1ccc(OCc2cc(C(=O)N3CCC(C(O)C(C)C)CC3)no2)cc1C (stereo not drawn) — lower, -23.1%
- CCN1CCN(CCOc2ccccc2-c2ccccc2)CC1.O=C(O)C(=O)O — lower, -32.9%
- CCc1ccccc1OCCCCN1CCCCC1.O=C(O)C(=O)O — lower, -30%
- Cl.OCCN1CCN(CCOc2ccccc2-c2ccccc2)CC1 — lower, -24.1%
- O=C(O)C(=O)O.c1ccc(-c2ccccc2OCCCN2CCCC2)cc1 — lower, -65%
- O=C(O)C(=O)O.c1ccc(-c2ccccc2OCCCN2CCOCC2)cc1 — lower, -37.1%
- CCN1CCN(CCOCCOc2ccccc2-c2ccccc2)CC1.O=C(O)C(=O)O — lower, -35.6%
- Cl.OCCCN1CCN(CCCOc2ccccc2-c2ccccc2)CC1 — lower, -69.6%
- CC(=O)c1ccccc1OCCCCN1CCCCC1.O=C(O)C(=O)O — lower, -59.5%
- CCN1CCN(CCCOc2ccccc2-c2ccccc2)CC1.O=C(O)C(=O)O — lower, -66.6%
- CC(=O)c1ccccc1OCCCN1CCCCC1.O=C(O)C(=O)O — lower, -31.8%
- O=C(CSc1nnc(-c2cccnc2)o1)Nc1cccc(F)c1 — lower, -1.97%
- Cc1c(Br)c([N+](=O)[O-])nn1CC(=O)N1CCN(C23CC4CC(CC(C4)C2)C3)CC1 — lower, -38.1%
- Cc1c(N2C(=O)/C(=C\c3ccccc3O)SC2=S)c(=O)n(-c2ccccc2)n1C — higher, 30.5%
- O=C(O)Cc1nc2nc3c(c(=O)n2[nH]1)CCCC3 — higher, 16.3%
- CCOc1ccc(/C=N/NC(=O)c2cc(-c3cccn3C)n[nH]2)cc1 — lower, 5.27%
- COc1ccc(C/C(O)=C(\C#N)c2nc3ccccc3s2)cc1 — higher, 11.6%
- O=C(O)C(=O)O.c1ccc(-c2ccccc2OCCCN2CCCCC2)cc1 — lower, -74.6%
- O=C(O)C(=O)O.c1ccc(-c2ccccc2OCCN2CCCCC2)cc1 — lower, -45.9%
- O=C(O)C(=O)O.c1ccc(-c2ccccc2OCCCN2CCCCCC2)cc1 — lower, -80.1%
- O=C(O)C(=O)O.c1ccc(-c2ccccc2OCCCCN2CCCCCC2)cc1 — lower, -77.5%
- CCC1(c2ccc(C)cc2)NC(=O)N(CC(=O)Nc2cccc(S(=O)(=O)N3CCCC3)c2)C1=O (stereo not drawn) — lower, 0.0785%
- O=C(NCCCN1CCCCC1)C1CC(=O)N(CCc2ccccc2)C1 (stereo not drawn) — higher, 12.3%
- CC(C)CC(=O)Nc1nnc(S(=O)(=O)N2CCCCCC2)s1 — lower, -15%
- COc1ccc(-c2nc3c(s2)CN(S(C)(=O)=O)CC3)cc1OC — higher, 15.2%
- Cc1ccc(S(=O)(=O)NCCC(=O)Nc2ccc(C)c(Cl)c2)cc1C — lower, -1.46%
- CCOC(=O)C1CCCN(C2CC(=O)N(c3ccc(C(C)C)cc3)C2=O)C1 (stereo not drawn) — lower, -10%
- CCc1ccc(NC(=O)Cc2ccc(-n3cccc3)cc2)cc1 — lower, 0.973%
- Cc1[nH]n(-c2ccccc2)c(=O)c1/C=N/n1c(C)nc2ccccc2c1=O — higher, 11.8%
- CCc1ccc(Nc2ccc(C(N)=O)cc2[N+](=O)[O-])cc1 — higher, 8.56%
- Cc1ccc(N)c(N)c1 — higher, 6.61%
- CCCCCn1c2c(c(=N)c3ccccc31)CCC2.I — lower, -71.2%
- O=C(O)CCn1c2c(c3ccccc31)CCCC2 — higher, 25.3%
- Cl.N=c1c2c(n(Cc3ccccc3)c3c1CCC3)CCC2 — lower, -0.485%
- CC(=O)NNC(=O)CCn1c2c(c3ccccc31)CCCC2 — higher, 9.01%
- CCCCn1c2c(c(=N)c3ccccc31)CCC2.I — lower, -50.3%
- CCOC(=O)Cn1c2c(c(=N)c3ccccc31)CCC2.Cl — lower, 4.06%
- CCCCCCCn1c2c(c(=N)c3ccccc31)CCC2.I — lower, -81.4%
- O=C(O)Cn1c2c(c3ccccc31)CCCC2 — higher, 7.39%
- Br.CCn1c2c(c(=N)c3ccccc31)CCC2 — lower, 5.12%
- [N-]=[N+]=NC[C@H](Cc1ccccc1)N1CC[C@@H](OCc2ccccc2)CCC1=O — lower, -13.3%
- CCC(=O)n1nc(-c2ccc(Cl)cc2)nc1N — lower, 3.71%
- CC1(/[N+]([O-])=C/c2ccccc2F)CCCCC1=O (stereo not drawn) — higher, 25.2%
- O=C1OC(c2ccc(Br)cc2)=N/C1=C\c1ccco1 — higher, 26.3%
- CCOc1nc(NCCc2ccc(OC)c(OC)c2)nc(N2CCN(c3ccc(OC)cc3)CC2)n1 — lower, -3.79%
- COc1ccc(CCNc2nc(N3CCOCC3)nc(N3CCOCC3)n2)cc1OC — lower, 3.45%
- COc1ccc(N2CCN(c3nc(NCCc4ccc(OC)c(OC)c4)nc(OC)n3)CC2)cc1 — lower, -78.3%
- N=C1C(c2nc(-c3ccc(Cl)cc3)cs2)=C(O)CN1NC(=O)c1ccc(O)cc1 — lower, 4.02%
- Cc1ccccc1N1CCN(C2CCCN(C(=O)c3cc[n+]([O-])cc3)C2)CC1 (stereo not drawn) — higher, 9.87%
- COc1ccc(CN2C(=O)CCC(C(=O)O)C2c2ccccc2)cc1 (stereo not drawn) — higher, 25.6%
- O=C(COc1cccc([N+](=O)[O-])c1)NN1C(=O)c2ccccc2C1=O — lower, -5.95%
- Cc1cc(C(=O)COc2cccc([N+](=O)[O-])c2)c(C)n1C1CC1 — lower, -35.7%
- Cc1cc(=O)n(C)c(=O)n1CCCCCCOc1cccc([N+](=O)[O-])c1 — lower, -69.3%
- Cc1cc(=O)n(C)c(=O)n1CCCNc1ccccc1.O=C(O)C(=O)O — lower, -4.01%
- Cc1cc(=O)n(C)c(=O)n1CCCCCOc1cccc([N+](=O)[O-])c1 — lower, -57.9%
- Cc1cc(=O)n(C)c(=O)n1CCCCOc1cccc([N+](=O)[O-])c1 — lower, -14.5%
- Cn1nccc1CNC(=O)c1ccnn1C — higher, 14.9%
- COc1ccc(COC(=O)C2=C(C)NC(=O)NC2c2cccc(OC)c2OC)cc1 (stereo not drawn) — lower, 5.25%
- CCC(=O)Nc1ncc2c(n1)CC(c1ccco1)CC2=O (stereo not drawn) — higher, 7.92%
- Cc1ccc(Cl)cc1NC(=O)COC(=O)C1CCCC1 — lower, -75.8%
- COc1ccc(CCNC(=O)C2CCN(C(=O)c3ccc(Cl)cc3)CC2)cc1OC — lower, 2.77%
- Cc1ccc(Cl)cc1NC(=O)COC(=O)C1CCCCC1 — higher, 7.48%
- COc1ccc(C)cc1NC(=O)Nc1ccc(C(=O)N2CCCC2)cc1 — lower, -23%
- COc1ccc(Cl)cc1NC(=O)COC(=O)C1CC1 — lower, -0.403%
- COc1ccc(COC(=O)C2CCN(C(=O)c3ccc(Cl)cc3)CC2)cc1F — lower, -52.2%
- COc1ccc(C)cc1NC(=O)COC(=O)C1CC1 — higher, 6.16%
- COc1ccc(Cl)cc1NC(=O)COC(=O)C1CCCCC1 — higher, 7.15%
- COc1ccc(C)cc1NC(=O)COC(=O)C1CCN(C(=O)c2ccc(Cl)cc2)CC1 — lower, -79.1%
- COc1ccc(OC)c(NC(=O)COC(=O)C2CCN(C(=O)c3ccc(Cl)cc3)CC2)c1 — lower, -71.1%
- Cc1ccc(Cl)cc1NC(=O)COC(=O)C1CC1 — lower, -5.31%
- O=C(OCc1ccccn1)C1CCN(C(=O)c2ccc(Cl)cc2)CC1 — lower, -36%
- Cl.NC(CO)C12CC3CC(CC(C3)C1)C2 (stereo not drawn) — higher, 9.97%
- Cc1ccc(C(C(=O)NCc2ccco2)N(C(=O)CNC(=O)c2cccs2)c2ccc(C)cc2C)cc1 (stereo not drawn) — lower, -10.3%
- CN1CCN(c2nc(-c3ccccc3)cc(C(F)(F)F)n2)CC1 — lower, -19.1%
- CCOc1ccc2c(c1)c(N=NC(N)=S)c(O)n2C — lower, 1.21%
- CC(C)Cc1nnc(NC(=O)C2CC(=O)N(Cc3ccccc3)C2)s1 (stereo not drawn) — lower, 0.385%
